Results as given in PubChem BioAssay AID1494157 (National Center for Advancing Translational Sciences (NCATS), 2020).
Inconclusive results are not listed. Calls of active or inactive are those of the source. Calls come from the whole dose curve.

Assay: Confirmatory qHTS for inhibitors of MERS-S pseudo-typed particle cell entry

Structure (SMILES) | Potency
NCCNc1ccc(NCCN)c2c1C(=O)c1ccncc1C2=O | 19.2 µM (active)
COC(=O)C[C@](O)(CCCC(C)(C)O)C(=O)O[C@@H]1C(OC)=C[C@]23CCCN2CCc2cc4c(cc2[C@H]13)OCO4 | 0.607 µM (active)
Cc1c(N)nc(C(CC(N)=O)NCC(N)C(N)=O)nc1C(=O)NC(C(=O)NC(C)C(O)C(C)C(=O)NC(C(=O)NCCc1nc(-c2nc(C(=O)NCCCN[C@@H](C)c3ccccc3)cs2)cs1)C(C)O)C(O[C@@H]1O[C@@H](CO)[C@@H](O)[C@H](O)[C@@H]1O[C@H]1O[C@H](CO)[C@@H](O)[C@H](OC(N)=O)[C@@H]1O)c1cnc[nH]1 (some centres undefined) | inactive
CC(C)OC(=O)[C@H](C)N[P@](=O)(CO[C@H](C)Cn1cnc2c(N)ncnc21)Oc1ccccc1 | 0.0152 µM (active)
CCn1cc(C(=O)O)c(=O)c2cc(F)c(N3CCNC(C)C3)c(F)c21 (centres undefined) | inactive
COc1cc(NS(C)(=O)=O)ccc1Nc1c2ccccc2nc2ccccc12 | 1.36 µM (active)
O=C(Nc1ccc(Cl)cc1)Nc1ccc(Cl)c(C(F)(F)F)c1 | 10.8 µM (active)
CCCCc1oc2ccccc2c1C(=O)c1cc(I)c(OCCN(CC)CC)c(I)c1 | 10.8 µM (active)
Cc1nnc2n1-c1sc(CCc3ccc(CC(C)C)cc3)cc1C(c1ccccc1Cl)=NC2C (centres undefined) | 27.1 µM (active)
Cc1cc(-n2c(=O)[nH]c(=O)n(C)c2=O)ccc1Oc1ccc(S(=O)(=O)C(F)(F)F)cc1 | 6.81 µM (active)
C[C@@H](c1nc(-c2ccc(C#N)cc2)cs1)[C@](O)(Cn1cncn1)c1cc(F)ccc1F | 5.41 µM (active)
COc1cc2nccc(Oc3ccc(NC(=O)NC4CC4)c(Cl)c3)c2cc1C(N)=O | 17.1 µM (active)
CCc1c2c(nc3ccc(OC(=O)N4CCC(N5CCCCC5)CC4)cc13)-c1cc3c(c(=O)n1C2)COC(=O)[C@]3(O)CC | 15.2 µM (active)
OCCN1CCN(CC/C=C2/c3ccccc3Sc3ccc(C(F)(F)F)cc32)CC1 | 12.1 µM (active)
CC(C)C(=O)Oc1ccc(CO)cc1[C@H](CCN(C(C)C)C(C)C)c1ccccc1 | 19.2 µM (active)
O=c1ccc2ccccc2o1 | inactive
CCN(CC)CCNC(=O)c1c(C)[nH]c(/C=C2\C(=O)Nc3ccc(F)cc32)c1C | 4.29 µM (active)
O=C1CCc2ccc(OCCCCN3CCN(c4cccc(Cl)c4Cl)CC3)cc2N1 | 12.1 µM (active)
C/C=C(/C)C(=O)O[C@H]1C(C)=CC23C(=O)C(C=C(CO)[C@@H](O)[C@]12O)[C@H]1[C@@H](C[C@H]3C)C1(C)C (some centres undefined) | inactive
COc1cccc2c1C(=O)c1c(O)c3c(c(O)c1C2=O)C[C@@](O)(C(=O)CO)C[C@@H]3O[C@H]1C[C@H](N)[C@H](OC2CCCCO2)[C@H](C)O1 (some centres undefined) | inactive
Cc1nnc(C(=O)NC(C)(C)c2nc(C(=O)NCc3ccc(F)cc3)c(O)c(=O)n2C)o1 | 0.0043 µM (active)
CN1CCN(CCC=C2c3ccccc3Sc3ccc(S(=O)(=O)N(C)C)cc32)CC1 | 6.07 µM (active)
Cc1ccc(NC(=O)c2ccc(CN3CCN(C)CC3)cc2)cc1Nc1nccc(-c2cccnc2)n1 | 13.6 µM (active)
O=C1c2c(O)ccc(O)c2C(=O)c2c(NCCNCCO)ccc(NCCNCCO)c21 | 0.961 µM (active)
CC(=O)[C@]1(O)Cc2c(O)c3c(c(O)c2[C@@H](O[C@H]2C[C@H](N)[C@H](O)[C@H](C)O2)C1)C(=O)c1ccccc1C3=O | 2.15 µM (active)
Cc1oncc1C(=O)Nc1ccc(C(F)(F)F)cc1 | inactive
CCCCCCCCCCCC[n+]1ccc2ccccc2c1 | 1.36 µM (active)
CC(=O)Oc1ccccc1C(=O)Nc1ncc([N+](=O)[O-])s1 | 10.8 µM (active)
C[C@]12CC[C@H](O)C[C@H]1CCC1C2CC[C@]2(C)[C@@H](c3ccc(=O)oc3)C[C@H]3O[C@]132 (some centres undefined) | 3.83 µM (active)
